# Laboratory results from publication PMC8384837, “Expanding the binding specificity for RNA recognition by a PUF domain”.
# Experiments:
# Experiment in all cases: yeast three-hybrid, YBZ-1, SC-Leu-His + 0.5 mM 3-AT, 4 days
# Details in all cases: tags: N-Gal4 AD-HA kept; label: inside an RPR1-promoter hybrid RNA with tandem MS2 sites; ssRNA
# PUM1 PUF domain R4-SPL = PUM1 PUF domain R4-SPL (Homo sapiens, UniProt Q14671 828-1176, N971S;H972P;Q975L)
# Outline: (§1)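 Each repeat of the Pumilio-1 PUF domain was randomized at its three base-contacting residues, and these libraries were co-expressed from a centromeric plasmid with matching RNA elements in strain YBZ-1. After four days on SC-Leu (input) or SC-Leu-His + 0.5 mM 3-AT (selection), the repeat regions were PCR-amplified and Illumina-sequenced. The interaction score compares variant frequency between input and selection as a log change, computed in log2 with a pseudocount of 1 for absent variants.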
# PUM1 PUF domain R3-VCQ = PUM1 PUF domain R3-VCQ (Homo sapiens, UniProt Q14671 828-1176, C935V;R936C)
# Chain of PUM1 PUF domain R3-VCQ (Q14671 828-1176 C935V/R936C): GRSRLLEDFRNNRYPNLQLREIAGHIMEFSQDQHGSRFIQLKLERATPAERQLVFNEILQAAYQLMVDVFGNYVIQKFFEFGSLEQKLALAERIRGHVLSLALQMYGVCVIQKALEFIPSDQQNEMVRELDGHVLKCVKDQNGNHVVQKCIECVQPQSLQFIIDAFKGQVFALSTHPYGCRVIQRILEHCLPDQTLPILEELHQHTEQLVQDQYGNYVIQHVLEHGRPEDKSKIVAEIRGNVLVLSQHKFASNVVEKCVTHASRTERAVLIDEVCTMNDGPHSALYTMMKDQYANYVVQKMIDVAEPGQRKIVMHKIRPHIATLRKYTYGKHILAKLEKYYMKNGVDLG
# Outline: as §1
# PUM1 PUF domain R4-AQS = PUM1 PUF domain R4-AQS (Homo sapiens, UniProt Q14671 828-1176, N971A;H972Q;Q975S)
# Chain of PUM1 PUF domain R4-AQS (Q14671 828-1176 N971A/H972Q/Q975S): as the sequence (Q14671 828-1176 C935V/R936C) above, with V108C, C109R, N144A, H145Q, Q148S counted along it
# Outline: as §1
# PUM1 PUF domain R4-ALG = PUM1 PUF domain R4-ALG (Homo sapiens, UniProt Q14671 828-1176, N971A;H972L;Q975G)
# Outline: as §1
# PUM1 PUF domain R5-VRV = PUM1 PUF domain R5-VRV (Homo sapiens, UniProt Q14671 828-1176, C1007V;Q1011V)
# Outline: as §1
# PUM1 PUF domain R6-DWQ = molecular target: T1, PUM1 PUF domain R6-DWQ (Homo sapiens, UniProt Q14671 828-1176, N1043D;Y1044W)
# T1 sequence: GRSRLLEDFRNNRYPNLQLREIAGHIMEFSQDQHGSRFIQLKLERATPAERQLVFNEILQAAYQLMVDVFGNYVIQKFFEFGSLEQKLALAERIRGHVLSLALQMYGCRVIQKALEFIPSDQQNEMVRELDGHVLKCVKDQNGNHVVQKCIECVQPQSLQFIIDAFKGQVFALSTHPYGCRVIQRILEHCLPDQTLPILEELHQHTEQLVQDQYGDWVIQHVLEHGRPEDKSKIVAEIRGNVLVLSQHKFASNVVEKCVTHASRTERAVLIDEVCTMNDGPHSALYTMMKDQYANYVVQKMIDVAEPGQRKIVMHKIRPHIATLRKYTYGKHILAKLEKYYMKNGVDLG
# Outline: as §1
# PUM1 PUF domain R3-MCK = PUM1 PUF domain R3-MCK (Homo sapiens, UniProt Q14671 828-1176, C935M;R936C;Q939K)
# Chain of PUM1 PUF domain R3-MCK (Q14671 828-1176 C935M/R936C/Q939K): as the sequence (Q14671 828-1176 C935V/R936C) above, with V108M, Q112K counted along it
# Outline: as §1
# PUM1 PUF domain R3-QRR = PUM1 PUF domain R3-QRR (Homo sapiens, UniProt Q14671 828-1176, C935Q;Q939R)
# Outline: as §1
# PUM1 PUF domain R1-GGR = PUM1 PUF domain R1-GGR (Homo sapiens, UniProt Q14671 828-1176, S863G;R864G;Q867R)
# Chain of PUM1 PUF domain R1-GGR (Q14671 828-1176 S863G/R864G/Q867R): as the sequence (Q14671 828-1176 C935V/R936C) above, with S36G, R37G, Q40R, V108C, C109R counted along it
# Outline: as §1
# PUM1 PUF domain R1-KTR = PUM1 PUF domain R1-KTR (Homo sapiens, UniProt Q14671 828-1176, S863K;R864T;Q867R)
# Chain of PUM1 PUF domain R1-KTR (Q14671 828-1176 S863K/R864T/Q867R): as the sequence (Q14671 828-1176 C935V/R936C) above, with S36K, R37T, Q40R, V108C, C109R counted along it
# Outline: as §1
# PUM1 PUF domain R5-KLM = PUM1 PUF domain R5-KLM (Homo sapiens, UniProt Q14671 828-1176, C1007K;R1008L;Q1011M)
# Chain of PUM1 PUF domain R5-KLM (Q14671 828-1176 C1007K/R1008L/Q1011M): as the sequence (Q14671 828-1176 C935V/R936C) above, with V108C, C109R, C180K, R181L, Q184M counted along it
# Outline: as §1
# PUM1 PUF domain R5-KGI = PUM1 PUF domain R5-KGI (Homo sapiens, UniProt Q14671 828-1176, C1007K;R1008G;Q1011I)
# Chain of PUM1 PUF domain R5-KGI (Q14671 828-1176 C1007K/R1008G/Q1011I): as the sequence (Q14671 828-1176 C935V/R936C) above, with V108C, C109R, C180K, R181G, Q184I counted along it
# Outline: as §1
# PUM1 PUF domain R5-MKR = PUM1 PUF domain R5-MKR (Homo sapiens, UniProt Q14671 828-1176, C1007M;R1008K;Q1011R)
# Outline: as §1
# PUM1 PUF domain R5-GQQ = PUM1 PUF domain R5-GQQ (Homo sapiens, UniProt Q14671 828-1176, C1007G;R1008Q)
# Outline: as §1
# PUM1 PUF domain R5-EKL = PUM1 PUF domain R5-EKL (Homo sapiens, UniProt Q14671 828-1176, C1007E;R1008K;Q1011L)
# Outline: as §1
# PUM1 PUF domain R5-HQD = PUM1 PUF domain R5-HQD (Homo sapiens, UniProt Q14671 828-1176, C1007H;R1008Q;Q1011D)
# Chain of PUM1 PUF domain R5-HQD (Q14671 828-1176 C1007H/R1008Q/Q1011D): as the sequence (Q14671 828-1176 C935V/R936C) above, with V108C, C109R, C180H, R181Q, Q184D counted along it
# Outline: as §1
# PUM1 PUF domain R5-PWL = PUM1 PUF domain R5-PWL (Homo sapiens, UniProt Q14671 828-1176, C1007P;R1008W;Q1011L)
# Outline: as §1
# PUM1 PUF domain R8-MYL = PUM1 PUF domain R8-MYL (Homo sapiens, UniProt Q14671 828-1176, N1122M;Q1126L)
# Chain of PUM1 PUF domain R8-MYL (Q14671 828-1176 N1122M/Q1126L): as the sequence (Q14671 828-1176 C935V/R936C) above, with V108C, C109R, N295M, Q299L counted along it
# Outline: as §1
# PUM1 PUF domain R5-GYV = PUM1 PUF domain R5-GYV (Homo sapiens, UniProt Q14671 828-1176, C1007G;R1008Y;Q1011V)
# Outline: as §1
# PUM1 PUF domain R1-NFR = PUM1 PUF domain R1-NFR (Homo sapiens, UniProt Q14671 828-1176, S863N;R864F;Q867R)
# Outline: as §1
# Chain of PUM1 PUF domain R4-SPL (Q14671 828-1176 N971S/H972P/Q975L): as the sequence (Q14671 828-1176 C935V/R936C) above, with V108C, C109R, N144S, H145P, Q148L counted along it
sequence,measurement,setting,value
GGCUAGAACUAGUGGAUCCCCCGGCGCCCGGCGGCUCGAGCCCGGGUAAGUGUAAAUAGUCUGCAUGCCGCCGGGCGCCAUGCCUGCAGGUCGACUCUAGAAAACAUG,binding signal,PUM1 PUF domain R4-SPL,2.38 log2 enrichment (interaction score)
same,binding signal,PUM1 PUF domain R3-VCQ,2.76 log2 enrichment (interaction score)
same,binding signal,PUM1 PUF domain R4-AQS,2.27 log2 enrichment (interaction score)
same,binding signal,PUM1 PUF domain R4-ALG,2.12 log2 enrichment (interaction score)
same,binding signal,PUM1 PUF domain R5-VRV,3.36 log2 enrichment (interaction score)
same,binding signal,PUM1 PUF domain R6-DWQ,2.34 log2 enrichment (interaction score)
GGCUAGAACUAGUGGAUCCCCCGGCGCCCGGCGGCUCGAGCCCGGGUAAGUGUAAGUAGUCUGCAUGCCGCCGGGCGCCAUGCCUGCAGGUCGACUCUAGAAAACAUG,binding signal,PUM1 PUF domain R3-MCK,4.78 log2 enrichment (interaction score)
same,binding signal,PUM1 PUF domain R3-QRR,3.94 log2 enrichment (interaction score)
GGCUAGAACUAGUGGAUCCCCCGGCGCCCGGCGGCUCGAGCCCGGGUAAGUGUAAAUUGUCUGCAUGCCGCCGGGCGCCAUGCCUGCAGGUCGACUCUAGAAAACAUG,binding signal,PUM1 PUF domain R1-GGR,1.86 log2 enrichment (interaction score)
same,binding signal,PUM1 PUF domain R1-KTR,4.86 log2 enrichment (interaction score)
GGCUAGAACUAGUGGAUCCCCCGGCGCCCGGCGGCUCGAGCCCGGGUAAGUGCAAAUAGUCUGCAUGCCGCCGGGCGCCAUGCCUGCAGGUCGACUCUAGAAAACAUG,binding signal,PUM1 PUF domain R6-DWQ,2.44 log2 enrichment (interaction score)
GGCUAGAACUAGUGGAUCCCCCGGCGCCCGGCGGCUCGAGCCCGGGUAAGUGUCAAUAGUCUGCAUGCCGCCGGGCGCCAUGCCUGCAGGUCGACUCUAGAAAACAUG,binding signal,PUM1 PUF domain R5-KLM,2.69 log2 enrichment (interaction score)
same,binding signal,PUM1 PUF domain R5-KGI,3.97 log2 enrichment (interaction score)
same,binding signal,PUM1 PUF domain R5-MKR,2.84 log2 enrichment (interaction score)
same,binding signal,PUM1 PUF domain R5-GQQ,4.12 log2 enrichment (interaction score)
same,binding signal,PUM1 PUF domain R5-EKL,2.47 log2 enrichment (interaction score)
GGCUAGAACUAGUGGAUCCCCCGGCGCCCGGCGGCUCGAGCCCGGGUAAGUGUUAAUAGUCUGCAUGCCGCCGGGCGCCAUGCCUGCAGGUCGACUCUAGAAAACAUG,binding signal,PUM1 PUF domain R5-HQD,3.03 log2 enrichment (interaction score)
same,binding signal,PUM1 PUF domain R5-KLM,0.44 log2 enrichment (interaction score)
same,binding signal,PUM1 PUF domain R5-MKR,1.52 log2 enrichment (interaction score)
same,binding signal,PUM1 PUF domain R5-PWL,3.31 log2 enrichment (interaction score)
GGCUAGAACUAGUGGAUCCCCCGGCGCCCGGCGGCUCGAGCCCGGGUAAGCGUAAAUAGUCUGCAUGCCGCCGGGCGCCAUGCCUGCAGGUCGACUCUAGAAAACAUG,binding signal,PUM1 PUF domain R8-MYL,2.58 log2 enrichment (interaction score)
GGCUAGAACUAGUGGAUCCCCCGGCGCCCGGCGGCUCGAGCCCGGGUAAGUGUAAUUAGUCUGCAUGCCGCCGGGCGCCAUGCCUGCAGGUCGACUCUAGAAAACAUG,binding signal,PUM1 PUF domain R3-VCQ,0.32 log2 enrichment (interaction score)
same,binding signal,PUM1 PUF domain R3-QRR,4.3 log2 enrichment (interaction score)
GGCUAGAACUAGUGGAUCCCCCGGCGCCCGGCGGCUCGAGCCCGGGUAAGUGUGAAUAGUCUGCAUGCCGCCGGGCGCCAUGCCUGCAGGUCGACUCUAGAAAACAUG,binding signal,PUM1 PUF domain R5-GYV,2.9 log2 enrichment (interaction score)
GGCUAGAACUAGUGGAUCCCCCGGCGCCCGGCGGCUCGAGCCCGGGUAAGUGUAUAUAGUCUGCAUGCCGCCGGGCGCCAUGCCUGCAGGUCGACUCUAGAAAACAUG,binding signal,PUM1 PUF domain R4-SPL,1.39 log2 enrichment (interaction score)
GGCUAGAACUAGUGGAUCCCCCGGCGCCCGGCGGCUCGAGCCCGGGUAAGUGUAAAUCGUCUGCAUGCCGCCGGGCGCCAUGCCUGCAGGUCGACUCUAGAAAACAUG,binding signal,PUM1 PUF domain R1-GGR,3.41 log2 enrichment (interaction score)
same,binding signal,PUM1 PUF domain R1-NFR,6.39 log2 enrichment (interaction score)
